Compound activity from PubChem BioAssay.
Rows were chosen to be rich in hits. Some 27% of all compounds tested hit in one or more screens of this group.
sEH act = soluble epoxide hydrolase activators, primary screen, biochemical, human sEH; purified human sEH enzymatic activity, activator screen; hit rate 0.04% among 91,000; Bifunctional epoxide hydrolase 2 (Homo sapiens), P34913; activation, % at 2 µM; AID 717, 2007; in the data active = activation above about 37%
CYP2C9 inh = blockers of cytochrome P450 2C9 activity – biochemical, luminescence, ADME assay, primary screen; hit rate 20% among 96,000; P11712; inhibition, % at 5 µM; CYP2C9 Supersomes, luciferin-H conversion;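 active = blocking of liver enzyme CYP2C9 beyond about 50% at 5 µM, limit read from the data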
CYP2C19 activ = human CYP2C19 activators, primary screen, biochemical, luminescence | Cytochrome P450 2C19 (Homo sapiens), P33261 | recombinant CYP2C19, luciferin-H EGE luminescence; hits give high values; 0 = fully inhibited enzyme, 1 = untreated enzyme | activation factor at 5 µM | 96,000 tested, under 10 active;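 active = activation factor of at least 2 at 5 µM in the primary screen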;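 note: 0 = wells with 2.5 mM tranylcypromine and 1 = vehicle-only wells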
Target sequence (P33261 whole entry, looked up): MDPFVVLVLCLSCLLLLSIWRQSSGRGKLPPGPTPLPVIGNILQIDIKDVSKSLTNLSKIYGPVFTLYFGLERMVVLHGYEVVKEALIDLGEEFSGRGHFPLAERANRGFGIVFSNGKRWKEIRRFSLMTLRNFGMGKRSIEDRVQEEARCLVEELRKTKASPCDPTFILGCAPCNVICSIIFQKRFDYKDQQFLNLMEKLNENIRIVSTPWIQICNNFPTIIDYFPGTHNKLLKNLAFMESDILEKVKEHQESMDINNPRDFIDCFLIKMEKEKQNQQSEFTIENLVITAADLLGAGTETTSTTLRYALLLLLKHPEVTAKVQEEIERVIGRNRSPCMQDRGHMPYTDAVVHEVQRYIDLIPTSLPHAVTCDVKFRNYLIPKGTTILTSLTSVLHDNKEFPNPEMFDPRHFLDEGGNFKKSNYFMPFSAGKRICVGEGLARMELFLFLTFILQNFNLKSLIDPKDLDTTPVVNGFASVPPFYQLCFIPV
CYP2C9 activ = human CYP2C9 activators, primary screen, biochemical, luminescence | AID 1024, 2008 | activation factor at 5 µM | Cytochrome P450 2C9 (Homo sapiens), P11712 | hit rate 1.4% among 96,000 | recombinant CYP2C9, luciferin-H conversion; hits give high values; factor 1 = untreated enzyme, 0 = blocked;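 active = activation factor of 2 or more for CYP2C9 at a 5 µM dose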;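 note: 0 = sulfaphenazole-blocked wells and 1 = vehicle-only wells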
sEH inh = soluble epoxide hydrolase inhibitors, primary screen, biochemical, human sEH; recombinant human sEH enzymatic activity assay; inhibition, % at 2 µM; AID 707, 2007; hit rate 0.34% among 91,000; in the data active = inhibition above about 80%
CYP2C19 inh = blockers of cytochrome P450 2C19 activity – biochemical, luminescence, ADME assay, primary screen; P33261; CYP2C19 Supersomes, luciferin-H EGE luminescence, 30 min; inhibition, % at 5 µM; hit rate 21% among 96,000; AID 778, 2007;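 active = CYP2C19 inhibition above a set limit at 5 µM in the primary screen, cut at about 50% in these data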;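 note: plate controls were negative control wells for no effect and 2.5 mM tranylcypromine positive control for full effect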
* hit, by the source's call; x = no result given.

SMILES	sEH act	CYP2C9 inh	CYP2C19 activ	CYP2C9 activ	sEH inh	CYP2C19 inh
CCNc1nc(Oc2ccc(C(=O)OC)cc2)nc(N(C)C)n1	-2	x	x	x	4	x
O=C(c1ccc(O)cc1)c1ccc(Cl)cc1	4	-5	0.6	1	-4	41
O=C(CC12CC3CC(C1)CC(CC(=O)N1CCCC1)(C3)C2)N1CCCC1	x	-15	1.1	1.1	x	-8
CCOc1cc(CN2CCCCC2)ccc1OC	18	-13	0.9	1.1	-14	9
O=C1OC(Oc2ccccc2)(c2ccccc2)c2ccccc21 (configuration not stated)	-2	54*	0.6	0.5	4	44
Nc1nc2n(n1)C(c1ccc(F)cc1)CC(c1ccc(F)cc1)N2 (configuration not stated)	6	9	0.3	0.9	-7	71*
NC(=O)c1oc2ccccc2c1NC(=O)c1ccco1	x	-266	1.1	3.7*	x	-13
CCn1c(SCC(=O)Nc2nc(C)c(C)s2)nnc1-c1cccs1	0	x	x	x	-1	x
CCCCC1(Cc2cccc([N+](=O)[O-])c2)C(=O)N(c2ccccc2)N(c2ccccc2)C1=O	2	80*	0.2	0.2	-1	80*
COc1ccccc1N(C(C)=O)C1SC(=O)N(c2ccccc2)C1=O (configuration not stated)	x	-7	0.5	1.1	x	54*
CCOc1ccccc1NC(=O)CSCC(=O)Nc1ccccc1	2	-159	0.1	2.6*	-1	93*
COc1ccccc1C1CC(=O)NC(SCC(=O)Nc2ccccc2)=C1C#N (configuration not stated)	-10	40	0.2	0.6	10	76*
CCCCC(=O)NC(Nc1ccc(C)cn1)(C(=O)OCC)C(F)(F)F (configuration not stated)	10	18	0.3	0.8	-10	66*
C=CCn1c(NCc2cc(C)ccc2O)nc2ccccc21	1	64*	0.2	0.4	-4	85*
O=c1oc2ccccc2cc1-c1cn2cccnc2n1	-3	25	0.4	0.8	2	57*
COc1c(C)cccc1C(=O)Nc1cc(-c2nn3c(C)nnc3s2)ccc1C	12	x	x	x	-12	x
Cn1c(=O)n(CC(=O)Nc2ccccc2)c2ccccc21	x	4	0.6	1	x	42
COC(=O)CSc1nnc([C@H](Cc2ccccc2)NC(=O)OC(C)(C)C)o1	6	2	0.9	1	-8	12
O=C(CCc1ccccc1)n1nc(-c2ccco2)nc1SCc1ccccc1	x	10	0.8	0.9	x	23
CC(C)(NO)/C(=N/O)c1ccc(Br)cc1	4	10	0.4	0.9	-4	64*
COc1ccc(/C=N/NC(=O)CC(=O)NCc2cccnc2)cc1	4	19	1.1	0.8	-2	-8
CCOC(=O)CNC(=O)C(CC(C)C)NC(=O)C1CCCCC1 (configuration not stated)	16	-12	1	1.1	-20	2
Cc1ccc(C2C(C#N)=C(N)SC(N)=C2C#N)o1	16	48	1	0.5	-14	-1
Clc1ccc(-c2nc3ncccn3c2Nc2ccc3c(c2)OCO3)cc1	-3	-6	1	1.1	3	3
Cc1nc2c(F)c(F)c(C(F)(F)F)c(F)c2[nH]1	x	27	0.4	0.7	x	61*
CCOC(=O)CSC1=C(C#N)C(=O)NC(c2ccc(OC)c(OC)c2)S1 (configuration not stated)	-3	40	0.9	0.6	6	9
Cc1cccc(OCCCC(=O)NCc2ccco2)c1	11	-1	0.6	1	-8	45
CCC(C(=O)NC1CCCC1)N(C(=O)Cn1nnc(-c2ccc(C)cc2)n1)C1CCCC1 (configuration not stated)	1	x	x	x	5	x
COc1ccc(NC(=O)CSc2nnc(-c3ccccc3)n2Cc2ccco2)c(OC)c1	7	86*	0.1	0.1	-7	91*
